Source: PubChem BioAssay (Tox21)
Activity calls are given as the source filed them. Entries that show only a call come without a potency. Unless noted, calls follow the shape of the dose curve; as a rule, active = well fitted activation curve with a large enough effect in the repeat runs; inconclusive = weak or mixed curves; inactive = flat fitted curve, though single readings scatter.

molecular target: KiSS-1 receptor (Homo sapiens) (UniProt Q969F8); assay: Human kisspeptin (KISS1R) small molecule agonists, calcium flux assay in KISS1R-HEK293 cells (AID 1920064); details: KISS1R-HEK293, calcium flux fluorescence, agonist; series mostly up to 76.8 µM
How it was run: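 Agonist mode: intracellular calcium rise tracked at 1 s intervals over 3 min (480/540 nm) immediately after compound addition to dye-loaded KISS1R-HEK293 stable cells. Each compound tested at 15 concentrations in triplicate.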

Sequence of KiSS-1 receptor (Homo sapiens) (Q969F8 whole entry, looked up): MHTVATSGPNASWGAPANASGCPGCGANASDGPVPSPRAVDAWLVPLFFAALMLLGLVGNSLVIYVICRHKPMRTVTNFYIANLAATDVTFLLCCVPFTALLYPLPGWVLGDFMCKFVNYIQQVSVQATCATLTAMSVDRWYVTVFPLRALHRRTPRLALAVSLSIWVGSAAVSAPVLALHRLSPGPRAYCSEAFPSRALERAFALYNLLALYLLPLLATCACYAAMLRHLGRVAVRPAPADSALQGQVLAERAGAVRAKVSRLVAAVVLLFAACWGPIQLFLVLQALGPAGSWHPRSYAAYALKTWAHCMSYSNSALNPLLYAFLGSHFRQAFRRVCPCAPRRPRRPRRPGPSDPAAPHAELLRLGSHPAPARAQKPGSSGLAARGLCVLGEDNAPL

| SMILES | Potency | activation |
| --- | --- | --- |
| CC(C)COC(=O)c1ccc(N)cc1 | inactive |  |
| CCCc1cc(C(N)=S)ccn1 | inactive |  |
| CCCCCCCCCCCCCCO | inactive |  |
| CCO/C([O-])=N/c1c[n+](N2CCOCC2)no1 | inactive |  |
| O=C(O)c1ccco1 | inactive |  |
| CSc1cnccn1 | inactive |  |
| CCCCCCCOC(C)=O | inactive |  |
| CCc1cnc(C(=O)O)c(C(=O)O)c1 | inactive |  |
| NS(=O)(=O)c1ccc(NC(=O)CCC(=O)O)cc1 | inactive |  |
| COc1ccc(C(=O)CC(=O)c2ccc(C(C)(C)C)cc2)cc1 | inactive |  |
| CCO[Si](OCC)(OCC)c1ccccc1 | inactive |  |
| CCC1COC(=O)O1 (stereo not drawn) | inactive |  |
| CC(C)(C)c1ccc(CCC=O)cc1 | inactive |  |
| FC(F)(F)c1cccc(Cl)c1 | inactive |  |
| Nc1ccc(NCCO)c([N+](=O)[O-])c1 | inactive |  |
| IC(I)I | inactive |  |
| Cc1cccc(Cl)c1 | inactive |  |
| CC1=CCC(C(C)C)=CC1 | inactive |  |
| CC1(C)C(C=C(Cl)Cl)C1C(=O)OCc1cccc(Oc2ccccc2)c1 (stereo not drawn) | inactive |  |
| CCCOCCOCCOCCO | inactive |  |

| SMILES | Potency | activation |
| --- | --- | --- |
| N=C(N)c1ccc2cc(OC(=O)c3ccc(N=C(N)N)cc3)ccc2c1 | inactive |  |
| O=[N+]([O-])c1ccc(F)cc1F | inactive |  |
| CC(=O)N(c1onc(C)c1C)S(=O)(=O)c1ccc(N)cc1 | inactive |  |
| OC[C@H]1O[C@@H](O[C@H]2[C@H](O)[C@@H](O)[C@H](O)O[C@@H]2CO)[C@H](O)[C@@H](O)[C@H]1O | inactive |  |
| c1ccc2c(c1)CCC2 | inactive |  |
| CN(C)c1ccc(/C=C/c2ccc([N+](=O)[O-])cc2)cc1 |  | 7.36% [at 6.97 µM] (inactive) |
| NCCC(O)(P(=O)(O)O)P(=O)(O)O | inactive |  |
| CO[Si](OC)(OC)c1ccccc1 | inactive |  |
| O=C(c1ccc(Cl)cc1)c1ccc(Cl)cc1 | inactive |  |
| CC[C@H]1CN2CCc3cc(OC)c(OC)cc3[C@@H]2C[C@@H]1C[C@H]1NCCc2cc(OC)c(OC)cc21 | inactive |  |
| CC(C)c1cccc(O)c1 | inactive |  |
| CC(C)CC=O | inactive |  |
| COc1cccc(OC)c1C(=O)N[C@@H]1C(=O)N2[C@@H]1SC(C)(C)[C@@H]2C(=O)O | inactive |  |
| O=P(OC(CCl)CCl)(OC(CCl)CCl)OC(CCl)CCl | inactive |  |
| CC/C=C\CC1=C(C)CCC1=O | inactive |  |
| CCC(C)S (stereo not drawn) |  | 1.34% [at 2.72 µM] (inactive) |
| c1ccc2c(c1)CCc1ccccc1N2 | inactive |  |
| CCCCOC(=O)C(C)OC(=O)CCC (stereo not drawn) | inactive |  |
| CCCC=O | inactive |  |

tested on: not listed separately; assay: G protein-coupled receptor (GPCR) small molecule agonists, calcium flux assay: HEK293 wild type cell line counter screen (AID 1920065; calls by dose curve); details: HEK293 WT calcium flux, fluorescence, agonist mode; series mostly up to 57.6 µM
How it was run: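 Calcium flux counter screen: compound added in agonist mode at 15 concentrations in triplicate to dye-loaded parental HEK293 cells. Fluorescence (480/540) read kinetically for 3 min; ATP served as positive control.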

| SMILES | Potency | activation |
| --- | --- | --- |
| CC(C)COC(=O)c1ccc(N)cc1 | inactive |  |
| CCCc1cc(C(N)=S)ccn1 | inactive |  |
| CCCCCCCCCCCCCCO | inactive |  |
| CCO/C([O-])=N/c1c[n+](N2CCOCC2)no1 | inactive |  |
| O=C(O)c1ccco1 | inactive |  |
| CSc1cnccn1 | inactive |  |
| CCCCCCCOC(C)=O | inactive |  |
| CCc1cnc(C(=O)O)c(C(=O)O)c1 | inactive |  |
| NS(=O)(=O)c1ccc(NC(=O)CCC(=O)O)cc1 | inactive |  |
| COc1ccc(C(=O)CC(=O)c2ccc(C(C)(C)C)cc2)cc1 | inactive |  |
| CCO[Si](OCC)(OCC)c1ccccc1 | inactive |  |
| CCC1COC(=O)O1 (stereo not drawn) | inactive |  |
| CC(C)(C)c1ccc(CCC=O)cc1 | inactive |  |
| FC(F)(F)c1cccc(Cl)c1 | inactive |  |
| Nc1ccc(NCCO)c([N+](=O)[O-])c1 | inactive |  |
| IC(I)I | inactive |  |
| Cc1cccc(Cl)c1 | inactive |  |
| CC1=CCC(C(C)C)=CC1 | inactive |  |
| CC1(C)C(C=C(Cl)Cl)C1C(=O)OCc1cccc(Oc2ccccc2)c1 (stereo not drawn) | inactive |  |
| CCCOCCOCCOCCO | inactive |  |

| SMILES | Potency | activation |
| --- | --- | --- |
| N=C(N)c1ccc2cc(OC(=O)c3ccc(N=C(N)N)cc3)ccc2c1 | inactive |  |
| O=[N+]([O-])c1ccc(F)cc1F | inactive |  |
| CC(=O)N(c1onc(C)c1C)S(=O)(=O)c1ccc(N)cc1 | inactive |  |
| OC[C@H]1O[C@@H](O[C@H]2[C@H](O)[C@@H](O)[C@H](O)O[C@@H]2CO)[C@H](O)[C@@H](O)[C@H]1O | inactive |  |
| c1ccc2c(c1)CCC2 | inactive |  |
| CN(C)c1ccc(/C=C/c2ccc([N+](=O)[O-])cc2)cc1 |  | 0.221% [at 5.23 µM] (inactive) |
| NCCC(O)(P(=O)(O)O)P(=O)(O)O | inactive |  |
| CO[Si](OC)(OC)c1ccccc1 | inactive |  |
| O=C(c1ccc(Cl)cc1)c1ccc(Cl)cc1 | inactive |  |
| CC[C@H]1CN2CCc3cc(OC)c(OC)cc3[C@@H]2C[C@@H]1C[C@H]1NCCc2cc(OC)c(OC)cc21 | inactive |  |
| CC(C)c1cccc(O)c1 | inactive |  |
| CC(C)CC=O | inactive |  |
| COc1cccc(OC)c1C(=O)N[C@@H]1C(=O)N2[C@@H]1SC(C)(C)[C@@H]2C(=O)O | inactive |  |
| O=P(OC(CCl)CCl)(OC(CCl)CCl)OC(CCl)CCl | inactive |  |
| CC/C=C\CC1=C(C)CCC1=O | inactive |  |
| CCC(C)S (stereo not drawn) |  | 0.0986% [at 2.04 µM] (inactive) |
| c1ccc2c(c1)CCc1ccccc1N2 | inactive |  |
| CCCCOC(=O)C(C)OC(=O)CCC (stereo not drawn) | inactive |  |
| CCCC=O | inactive |  |
